Test results: PubChem BioAssay AID1863 (Southern Research Specialized Biocontainment Screening …, 2009)
The whole screen tested about 300,000 compounds, of which about 480 (0.16%) were called active.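 Rule for the calls: active = inhibition over 29.93%, a cutoff 3 SD above the screen mean, later confirmed by dose response; inconclusive = inhibition over 29.93% but no dose response follow-up; inactive = inhibition at most 29.93% or unconfirmed.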 These entries were drawn from the full list. Entries with a potency or affinity are not part of this list.

assay: PhoP-dependent GFP reporter repression – Salmonella Typhimurium, primary screen (AID 1863);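 note: 0% = low Mg2+ inducing control and 100% = high Mg2+ repressing control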; conditions: S. Typhimurium PhoP-regulated promoter GFP reporter, 4 h; at 50 µM; active compounds read high

Q: For `O=C(ONC1=NCCCCC1)c1ccc(Cl)cc1`, which inhibition is on record?
A: The inhibition was -13.6% (inactive).

Q: For `Cc1nn(C)c(=O)n1-c1ccccc1`, which inhibition is on record?
A: The inhibition was 0.59% (inactive).

Q: With `O=C(N/N=C/c1ccccc1[N+](=O)[O-])c1cccs1` as the molecule, how does the inhibition read?
A: Its inhibition is -1.95% (inactive).

Q: Which inhibition does the source give for `O=C(N/N=C\c1cc2c(cc1[N+](=O)[O-])OCO2)c1cccs1` here?
A: Its inhibition is -4.81% (inactive).

Q: Which inhibition does the source give for `O=C(N/N=C/c1ccc(Br)s1)c1cccs1` here?
A: Its inhibition is 0.89% (inactive).

Q: For `O=C(N/N=C\c1ccc(Cl)s1)c1cccs1`, which inhibition is on record?
A: The inhibition was -9.8% (inactive).

Q: Which inhibition does the source give for `COc1ccccc1NC(=O)Nc1ccc(Cl)c(S(=O)(=O)Nc2ccccc2OC)c1` here?
A: The inhibition was -18.5% (inactive).

Q: Which inhibition does the source give for `CCOc1ccc(CN(CC)C(=O)c2ccc3c(c2)[nH]c(=O)c(=O)n3CC)cc1OC` here?
A: The inhibition was 2.8% (inactive).

Q: Which inhibition does the source give for `COc1ccccc1CCNC(=O)C1(C)CC1(Cl)Cl` (configuration not stated) here?
A: Its inhibition is -0.33% (inactive).

Q: Which inhibition does the source give for `O=C(CN1CCN(Cc2ccccc2)CC1)NCc1ccc(Cl)cc1` here?
A: Its inhibition is 3.85% (inactive).

Q: For `CCOC(=O)C1CCCN(C(=O)c2ccccc2NC(C)=O)C1` (configuration not stated), which inhibition is on record?
A: Its inhibition is 8.46% (inactive).

Q: Which inhibition does the source give for `OCCn1c(CSc2nnc(-c3ccco3)n2-c2ccccc2)nc2ccc(Cl)cc21` here?
A: Its inhibition is 8.64% (inactive).

Q: With `COc1cccc(-c2nc(=S)c3c(n2CCCO)CCCC3)c1` as the molecule, how does the inhibition read?
A: The inhibition was 6.79% (inactive).

Q: With `CSc1cccc(NC(=S)N(CCCN2CCCC2)Cc2cccs2)c1` as the molecule, how does the inhibition read?
A: Its inhibition is 2.61% (inactive).

Q: For `CN1/C(=C\C=O)C(C)(C)c2ccccc21`, which inhibition is on record?
A: The inhibition was 4.13% (inactive).

Q: With `CN1\C(=C/C=C/C=C/C=[N+](C)C)C(C)(C)c2ccccc21` as the molecule, how does the inhibition read?
A: The inhibition was -18.9% (inactive).

Q: With `O=C(c1ccccc1)c1ccccn1` as the molecule, how does the inhibition read?
A: Its inhibition is 3.01% (inactive).

Q: With `Cc1ccccc1-c1nnc(SCCOc2ccc3c(C)cc(=O)oc3c2)o1` as the molecule, how does the inhibition read?
A: Its inhibition is 0.64% (inactive).

Q: For `Cc1ccc(S(=O)(=O)CC(=O)c2ccc([N+](=O)[O-])cc2)cc1`, which inhibition is on record?
A: Its inhibition is -7.13% (inactive).

Q: With `CCn1cc(C(=O)NN)c(=O)c2cc(F)c(N3CCOCC3)cc21` as the molecule, how does the inhibition read?
A: Its inhibition is -6.58% (inactive).

Q: With `CCn1cc(C(=O)NCc2ccccn2)c(=O)c2cc(F)c(N3CCN(C)CC3)cc21` as the molecule, how does the inhibition read?
A: The inhibition was 17.4% (inactive).

Q: Which inhibition does the source give for `CCCCCOC(=O)NCC(O)c1ccccc1` (configuration not stated) here?
A: Its inhibition is 10.7% (inactive).

Q: Which inhibition does the source give for `N#CC1=C(N)N(c2ccccc2)C(c2cccc([N+](=O)[O-])c2)C1(C#N)C#N` (configuration not stated) here?
A: The inhibition was -7.85% (inactive).

Q: Which inhibition does the source give for `O=C(Cc1ccccc1)c1c[nH]c(C(=O)NCCCN2CCOCC2)c1` here?
A: The inhibition was -3.4% (inactive).

Q: Which inhibition does the source give for `O=C(Nc1ccccc1N1CCOCC1)C1CCN(S(=O)(=O)c2ccc(F)cc2)CC1` here?
A: The inhibition was -4.59% (inactive).

Q: Which inhibition does the source give for `O=C(Nc1ccc(CN2CCOCC2)cc1)c1cccc(-c2cc3ccccc3oc2=O)c1` here?
A: The inhibition was -5.22% (inactive).

Q: Which inhibition does the source give for `O=C1c2ccccc2NC(c2ccc(-c3cccc([N+](=O)[O-])c3)o2)N1O` (configuration not stated) here?
A: The inhibition was 43% (inactive).

Q: Which inhibition does the source give for `O=C1c2ccccc2NC(c2ccc(Cl)cc2Cl)N1O` (configuration not stated) here?
A: The inhibition was 0.793% (inactive).

Q: Which inhibition does the source give for `O=C1c2ccccc2NC(c2ccco2)N1O` (configuration not stated) here?
A: The inhibition was 7.8% (inactive).

Q: Which inhibition does the source give for `Cc1cc([N+](=O)[O-])ccc1-c1ccc(C2Nc3ccccc3C(=O)N2O)o1` (configuration not stated) here?
A: Its inhibition is -3.84% (inactive).

Q: For `O=C(N/N=C/c1ccccc1[N+](=O)[O-])c1ccc2c(c1)OCCO2`, which inhibition is on record?
A: Its inhibition is -4.47% (inactive).

Q: With `CCOC(=O)c1sc(=S)n(-c2ccc(C)cc2)c1SC` as the molecule, how does the inhibition read?
A: Its inhibition is -0.48% (inactive).

Q: For `Nc1nc(N2CCCCC2)nc2ccccc12`, which inhibition is on record?
A: Its inhibition is 0.383% (inactive).

Q: Which inhibition does the source give for `Nc1nc(N2CCOCC2)nc2ccccc12` here?
A: The inhibition was 19.6% (inactive).

Q: Which inhibition does the source give for `O=C(N/N=C\c1cccc(Cl)c1)c1ccc(Cn2cc(Br)c([N+](=O)[O-])n2)o1` here?
A: The inhibition was -28.5% (inactive).

Q: For `O=C(O)/C=C/c1ccccc1Oc1ccc(Cl)cc1Cl`, which inhibition is on record?
A: Its inhibition is 1.78% (inactive).

Q: With `Nc1cc(C(=O)O)c(Oc2ccc(Cl)cc2Cl)cc1C(=O)O` as the molecule, how does the inhibition read?
A: Its inhibition is 9.23% (inactive).

Q: With `COc1ccc(N2CCN(C(=O)COc3cccc4ccccc34)CC2)cc1` as the molecule, how does the inhibition read?
A: The inhibition was 4.64% (inactive).

Q: For `Cc1ccc(NCC(=O)N/N=C/c2ccc(C(=O)O)cc2)cc1`, which inhibition is on record?
A: The inhibition was 7.26% (inactive).

Q: With `CC(=O)N1CCOc2ccc(S(=O)(=O)N3CCC(C(=O)Nc4ccc(C)cc4)CC3)cc21` as the molecule, how does the inhibition read?
A: Its inhibition is 0.99% (inactive).

Q: With `O=C(Cn1nc(CNc2ccc(Cl)cc2)[n+]2c1CCCCC2)c1ccccc1` as the molecule, how does the inhibition read?
A: Its inhibition is 8.62% (inactive).

Q: Which inhibition does the source give for `O=C(Cn1nc(CNc2ccc(Br)cc2)[n+]2c1CCCCC2)c1ccc([N+](=O)[O-])cc1` here?
A: Its inhibition is 5.85% (inactive).

Q: Which inhibition does the source give for `COc1ccc(NCc2nn(CC(=O)c3ccc(Br)cc3)c3[n+]2CCCCC3)cc1` here?
A: The inhibition was -2.79% (inactive).

Q: For `O=C(Cn1nc(CNc2ccc(Cl)cc2)[n+]2c1CCCCC2)c1ccc(Cl)cc1`, which inhibition is on record?
A: Its inhibition is 7.8% (inactive).

Q: Which inhibition does the source give for `O=C1Nc2ccccc2OCc2c1cccc2[N+](=O)[O-]` here?
A: The inhibition was -2.35% (inactive).

Q: With `O=C(O)C1CCC1C(=O)Nc1nc(-c2ccc(Cl)s2)cs1` (configuration not stated) as the molecule, how does the inhibition read?
A: The inhibition was -4.65% (inactive).

Q: Which inhibition does the source give for `CCC(=O)c1ccccc1OCCCCn1cncn1` here?
A: The inhibition was 4.32% (inactive).

Q: For `CN1CCN(C(=O)CSc2nnc(COc3ccc(Cl)cc3)o2)CC1`, which inhibition is on record?
A: Its inhibition is 5.2% (inactive).

Q: Which inhibition does the source give for `CC(=O)Nc1cccc(NC(=O)CCNC(=O)c2ccccc2)c1` here?
A: Its inhibition is 5.9% (inactive).

Q: Which inhibition does the source give for `Cc1nnc(SCc2ccc(CC(=O)O)cc2)o1` here?
A: Its inhibition is -9.32% (inactive).

Q: For `COc1ccc(C(=O)NCC(c2cccs2)N2CCc3ccccc32)cc1OC` (configuration not stated), which inhibition is on record?
A: Its inhibition is -7.86% (inactive).

Q: With `COC(=O)C1=C(C)NC2=C(C(=O)CC(C)(C)C2)C1c1cnn(C)c1C` (configuration not stated) as the molecule, how does the inhibition read?
A: Its inhibition is -3.34% (inactive).

Q: Which inhibition does the source give for `C/C(=N\Nc1nc2ccccc2[nH]1)c1ccc(Cl)s1` here?
A: The inhibition was 31.6% (inactive).

Q: For `C/C(=N\Nc1nc2ccccc2[nH]1)c1ccc(C)o1`, which inhibition is on record?
A: Its inhibition is 9.28% (inactive).

Q: Which inhibition does the source give for `CN(C)S(=O)(=O)c1ccc(C(=O)NCc2ccccc2)cc1` here?
A: Its inhibition is 5.29% (inactive).

Q: Which inhibition does the source give for `CC(C)CNC(=O)COC(=O)c1cccc(S(=O)(=O)NCC(F)(F)F)c1` here?
A: The inhibition was 0.22% (inactive).

Q: For `Cn1c(=O)c(C(=O)NNC(=O)c2ccccc2Cl)c(O)c2ccccc21`, which inhibition is on record?
A: The inhibition was 3.12% (inactive).
